Assay outcomes (PubChem)
D2 ag-1 – activates the human D2 dopamine receptor | P14416 | DiscoveRx PathHunter D2 beta-arrestin, luminescence, 90 min; 100% = 57 uM dopamine signal | activation, % (concentration not given with the values) | 360,000 tested, 0.084% active; in the data active means activation above about 40%
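Agonist mode: compounds alone added to overnight-plated D2 PathHunter cells for 90 min at 37 C, with 57 uM final dopamine (EC100) defining full response. Beta-arrestin recruitment detected by chemiluminescent reagent, read after 1 h at ambient temperature.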
D2 ag-2 – activates the human D2 dopamine receptor; P14416; HEK293 T-REx D2 cells, calcium flux agonist mode; activation, % at 2 µM; 340,000 tested, 0.53% active;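 active means activation over 3 SD above normal in the single-dose calcium agonist read, cut at about 30% in these data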
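Calcium-flux readout, 1 cycle/sec over 180 s following compound pin transfer, in inducible HEK293 Trex D2 cells (force-coupled); dopamine controls included. Positive calcium responses during this window marked compounds as potential agonists.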
D2 antagonist – antagonizes the human D2 dopamine receptor; HEK293 TREx D2 cells, calcium flux, dopamine EC80; inhibition, % at 10 µM; 340,000 tested, 2% active; AID 485344; in the data active means inhibition above about 30%; inactive means below that, where a call was filed
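Inhibition of EC80 dopamine-driven calcium flux, recorded kinetically, defines activity here; cells are a tetracycline-induced HEK293 T-REx line expressing force-coupled D2.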
D2 PAM-1 – positive allosteric modulators of human D2 dopamine receptor | P14416 | HEK293 T-REx D2, calcium flux, EC20 dopamine potentiation | potentiation, % at 10 µM | 340,000 tested, 0.34% active | AID 485347;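 active means potentiation over 3 SD above the plate norm, cut at about 30% in these data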
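Calcium flux readout, no-wash dye, 1 read/s. Inducible HEK293 Trex D2 line, overnight 30 C. Compound alone 180 s (agonist flags), then EC20 dopamine, another 180 s to score potentiation.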
D2 PAM-2 – potentiates the human D2 dopamine receptor allosterically; DiscoveRx D2 beta-arrestin cells, luminescence, 90 min; 100% = 57 uM dopamine signal; potentiation, % (no concentration beside the values); 360,000 tested, 0.23% active; AID 624464; in the data active means potentiation above about 50%
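D2 cells co-treated with compound plus 50 nM dopamine (EC20) for 90 min at 37 deg C to detect potentiation. Beta-arrestin recruitment was read as enzyme-fragment luminescence after 1 h at ambient temperature. Full response was set by 57 uM dopamine.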
D3 arrestin ag – D3 receptor agonism confirmed, beta-arrestin readout; Potency, µM (doses to about 76.9 µM), hits mostly activators; AID 720506; DiscoveRx D3 beta-arrestin cells, luminescence, 90 min; 2,300 tested, 4% active; shares compounds with D2 ag-2; further: nearly all actives have a fitted effect of over 70% in size
Target sequence (P35462 whole entry, looked up): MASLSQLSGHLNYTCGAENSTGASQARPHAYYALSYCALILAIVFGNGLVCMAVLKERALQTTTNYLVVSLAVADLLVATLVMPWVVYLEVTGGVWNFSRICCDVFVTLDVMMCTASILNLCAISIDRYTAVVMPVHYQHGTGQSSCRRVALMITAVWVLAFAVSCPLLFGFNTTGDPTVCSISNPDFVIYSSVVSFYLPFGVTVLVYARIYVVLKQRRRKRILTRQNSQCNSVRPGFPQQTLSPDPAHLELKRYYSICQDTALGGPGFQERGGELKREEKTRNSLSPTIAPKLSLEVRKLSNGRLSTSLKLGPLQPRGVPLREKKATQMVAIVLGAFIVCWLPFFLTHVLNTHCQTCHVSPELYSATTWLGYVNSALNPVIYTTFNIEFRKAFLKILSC
D2 ag-3 – counter-screen for D3 agonists: human D2 dopamine receptor agonism. shares compounds with D2 ag-2. DiscoveRx PathHunter D2 beta-arrestin, luminescence, 90 min; response scale: percent relative to full dopamine signal. Potency, µM (top dose mostly 76.9 µM), usual class: activators. 2,300 tested, 5.9% active. AID 720507; further: nearly all actives have a fitted effect of over 70% in size
Of the large screens only hits and unclear results are named; the others gave an inactive call (follow-up assays come after a bar, where shown). Only some compounds are listed: those with a hit (about 2.4% of all), similar ones and a draw of the others. Unless noted, the call rests on the fitted dose curve; in most records, active means well fitted activation curve with a large enough effect; inconclusive means small, poorly fitted or top-dose-only effect; inactive means flat fitted curve, though single readings scatter.

Cc1ccc(-n2c3c(cc(C(=O)Nc4ccccc4C(N)=O)c2=O)C(=O)CC(C)(C)C3)cc1	none (no result: D2 ag-1, D2 ag-2, D2 antagonist, D2 PAM-2)
COc1ccccc1NC(=O)c1cc2c([nH]c1=O)CC(C)(C)CC2=O	none (no result: D2 ag-1, D2 antagonist, D2 PAM-1, D2 PAM-2)
CC(C)N(Cc1nc(-c2ccccc2)no1)C(=O)c1ccc([N+](=O)[O-])cc1	none
COc1cccc(-c2nc3c(C#N)c[nH]n3c2NC2CCCCC2)c1	none (no result: D2 ag-1, D2 antagonist, D2 PAM-2)
O=C(CN(Cc1ccc(F)cc1)C(=O)CNS(=O)(=O)c1ccc(F)cc1)NCC1CCCO1 (stereo not given)	none | D3 arrestin ag inactive | D2 ag-3 inactive
COc1cccc(/C=C/C(=O)Nc2cccc(C(C)=O)c2)c1OC	none
CC1(C)CC(O)(CNCc2ccc3c(c2)OCO3)CCO1 (stereo not given)	D2 ag-1 inconclusive, D2 ag-2 70, D2 antagonist 88 | D3 arrestin ag inactive | D2 ag-3 inconclusive
Cc1ccc(Nc2nc(N)nc(CN3CCN(c4ccccc4)CC3)n2)cc1Cl	D2 ag-1 inconclusive, D2 PAM-2 102 (no result: D2 ag-2, D2 antagonist, D2 PAM-1) | D3 arrestin ag inactive | D2 ag-3 20µM
COc1ccc(-n2c(CN3CCN(c4ccccc4)CC3)nc3ccc([N+](=O)[O-])cc3c2=O)c(OC)c1	none
CCCN1C2CCCC1CC(NC(=O)c1ccc(Br)cc1)C2 (stereo not given)	none
COc1ccc(C/C(N)=N/n2cnnc2)cc1Cl	none
COC(=O)C(Cc1ccccc1)NS(=O)(=O)c1ccccc1Br (stereo not given)	none
O=C(c1[nH]nc2c1CCc1ccccc1-2)N1CCN(Cc2ccc3c(c2)OCO3)CC1	D2 ag-1 inconclusive, D2 antagonist 70.5 | D3 arrestin ag inactive | D2 ag-3 inconclusive
COC(=O)c1ccccc1NC(=O)C1=CC(c2ccc(C)cc2)=NS(=O)(=O)N1C	none (no result: D2 ag-1, D2 antagonist, D2 PAM-2)
O=C(NCCN1CCN(c2ccccc2)CC1)Nc1ccccc1Br	D2 ag-2 59, D2 antagonist 76 | D3 arrestin ag inactive | D2 ag-3 inactive
CCC1=C(OC(=O)N(CC)CC)N2C(=O)OC(=NCC(=O)OC)[C@]2(Cc2ccccc2)[C@H]2C1=CC[C@H]1C(=O)N(C)C(=O)[C@H]12	none
O=C(NCCN1CCN(c2ccccc2)CC1)c1cccc(Br)c1	D2 ag-2 89, D2 antagonist 78 | D3 arrestin ag inactive | D2 ag-3 inactive
Cc1ccc(NC(=O)c2nc(S(=O)(=O)Cc3ccccc3C)ncc2Cl)cc1C	D2 antagonist 34.3 | D3 arrestin ag inactive | D2 ag-3 inactive
COc1cccc(C(=O)N2CCN(CCCc3ccccc3)CC2)c1OC	none
COc1ccc(C(=O)CCN2CCCCCC2)cc1	none
